# Hit rate of the full screen: of about 5,500 compounds, about 2,000 (36%) were called active. Another 18% or so got no clear call; they are omitted. The list shows a part of the results. Unmarked numbers belong to inactive results. Cut-off read from the data, not from the text of the source: active = normalized growth mostly below about 0.91 (no sharp cut-off); inconclusive = no clear call, values can overlap the other calls; inactive = mostly above about 0.92.
# Test: chemical genetic growth profiling, strain panel (AID 1159580);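 note: tested at 20 µM; growth read once vehicle control cultures reached saturation at 30 °C; 1 = growth at the plate median or of vehicle wells; lower values mean less growth of the strain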
# Conditions: S. cerevisiae deletion strains, growth OD
# [1] = locus YAR019C, strain CDC15, hits give low values
# [2] = locus YBL105C, strain PKC1, hits give low values
# [3] = locus YBR135W, strain CKS1, hits give low values
# [4] = locus YBR136W, strain MEC1, hits give low values
# [5] = locus YBR160W, strain CDC28, hits give low values
# [6] = locus YDL017W, strain CDC7, hits give low values
# [7] = locus YDL028C, strain MPS1, hits give low values
# [8] = locus YDL101C, strain DUN1, hits give low values
# [9] = locus YDL108W, strain KIN28, hits give low values
# [10] = locus YDL132W, strain cdc53, hits give low values
# [11] = locus YDL214C, strain PRR2, hits give low values
# [12] = locus YDR052C, strain DBF4, hits give low values
# [13] = locus YDR054C, strain cdc34, hits give low values
# [14] = locus YDR226W, strain ADK1, hits give low values
# [15] = locus YDR477W, strain SNF1, hits give low values
# [16] = locus YER123W, strain YCK3, hits give low values
# [17] = locus YER133W, strain GLC7, hits give low values
# [18] = locus YFL009W, strain cdc4, hits give low values
# [19] = locus YFL029C, strain CAK1, hits give low values
# [20] = locus YFR003C, strain YPI1, hits give low values
# [21] = locus YFR019W, strain FAB1, hits give low values
# [22] = locus YFR028C, strain CDC14, hits give low values
# [23] = locus YGR040W, strain KSS1, hits give low values
# [24] = locus YGR052W, strain FMP48, hits give low values
# [25] = locus YGR092W, strain DBF2, hits give low values
# [26] = locus YHR030C, strain SLT2, hits give low values
# [27] = locus YHR079C, strain IRE1, hits give low values
# [28] = locus YHR082C, strain KSP1, hits give low values
# [29] = locus YHR205W, strain SCH9, hits give low values
# [30] = locus YIL147C, strain SLN1, hits give low values
# [31] = locus YJL095W, strain BCK1, hits give low values
# [32] = locus YJL128C, strain PBS2, hits give low values
# [33] = locus YJL157C, strain FAR1, hits give low values
# [34] = locus YJR016C, strain ILV3, hits give low values
# [35] = locus YJR066W, strain TOR1 (second series), hits give low values
# [36] = locus YJR066W, strain TOR1, hits give low values
# [37] = locus YKL048C, strain ELM1, hits give low values
# [38] = locus YKL067W, strain YNK1, hits give low values
# [39] = locus YKL101W, strain HSL1, hits give low values
# [40] = locus YKL193C, strain SDS22, hits give low values
# [41] = locus YKL203C, strain TOR2, hits give low values
# [42] = locus YLR113W, strain HOG1, hits give low values
# [43] = locus YLR133W, strain CKI1, hits give low values
# [44] = locus YLR403W, strain SFP1, hits give low values
# [45] = locus YML070W, strain DAK1, hits give low values
# [46] = locus YMR001C, strain CDC5, hits give low values
# [47] = locus YMR205C, strain PFK2 (second series), hits give low values
# [48] = locus YMR277W, strain FCP1, hits give low values
# [49] = locus YNL006W, strain LST8, hits give low values
# [50] = locus YNL020C, strain ARK1, hits give low values
# [51] = locus YNL161W, strain CBK1, hits give low values
# [52] = locus YNL183C, strain NPR1, hits give low values
# [53] = locus YNL207W, strain RIO2, hits give low values
# [54] = locus YNL222W, strain SSU72, hits give low values
# [55] = locus YNL307C, strain MCK1 (second series), hits give low values
# [56] = locus YOL078W, strain AVO1, hits give low values
# [57] = locus YOL136C, strain PFK27, hits give low values
# [58] = locus YOR061W, strain CKA2, hits give low values
# [59] = locus YOR119C, strain RIO1, hits give low values
# [60] = locus YOR231W, strain MKK1, hits give low values
# [61] = locus YOR329C, strain SCD5, hits give low values
# [62] = locus YPL031C, strain PHO85, hits give low values
# [63] = locus YPL153C, strain RAD53, hits give low values
# [64] = locus YPL204W, strain HRR25, hits give low values
# [65] = locus YPL209C, strain IPL1, hits give low values
# [66] = locus YPL256C, strain CLN2, hits give low values
# [67] = locus YPR025C, strain CCL1, hits give low values
# [68] = locus YPR106W, strain ISR1, hits give low values
# [69] = locus YPR111W, strain DBF20, hits give low values
# [70] = strain NNK1, hits give low values
# [71] = strain TSCII, hits give low values
structure (smiles),measurement,setting,value
COc1cc(NC(=S)NNS(=O)(=O)c2ccc(C)cc2)c(OC)cc1Cl,normalized growth,[1],0.982
same,normalized growth,[2],0.974
same,normalized growth,[3],0.978
same,normalized growth,[4],0.971
same,normalized growth,[5],0.984
same,normalized growth,[6],0.984
same,normalized growth,[7],0.982
same,normalized growth,[8],0.976
same,normalized growth,[9],0.984
same,normalized growth,[10],0.974
same,normalized growth,[11],0.939
same,normalized growth,[12],0.986
same,normalized growth,[13],0.949
same,normalized growth,[14],0.974
same,normalized growth,[15],0.933
same,normalized growth,[16],0.921
same,normalized growth,[17],0.953
same,normalized growth,[18],0.982
same,normalized growth,[19],0.976
same,normalized growth,[20],0.985
same,normalized growth,[21],0.955
same,normalized growth,[22],0.968
same,normalized growth,[23],0.942
same,normalized growth,[24],1.06
same,normalized growth,[25],1.01
same,normalized growth,[26],0.858
same,normalized growth,[27],0.997
same,normalized growth,[28],1.02
same,normalized growth,[29],0.961
same,normalized growth,[30],0.986
same,normalized growth,[31],0.927
same,normalized growth,[32],0.966
same,normalized growth,[33],0.975
same,normalized growth,[34],0.977
same,normalized growth,[35],0.955
same,normalized growth,[36],0.97
same,normalized growth,[37],0.953
same,normalized growth,[38],0.94
same,normalized growth,[39],0.935
same,normalized growth,[40],0.97
same,normalized growth,[41],1
same,normalized growth,[42],0.849 (active)
same,normalized growth,[43],0.947
same,normalized growth,[44],0.959
same,normalized growth,[45],0.942
same,normalized growth,[46],0.979
same,normalized growth,[47],0.947
same,normalized growth,[48],0.963
same,normalized growth,[49],0.986
same,normalized growth,[50],0.96
same,normalized growth,[51],0.984
same,normalized growth,[52],0.939
same,normalized growth,[53],0.981
same,normalized growth,[54],0.973
same,normalized growth,[55],0.941
same,normalized growth,[56],0.971
same,normalized growth,[57],0.929
same,normalized growth,[58],0.967
same,normalized growth,[59],1.05
same,normalized growth,[60],0.994
same,normalized growth,[61],0.984
same,normalized growth,[62],0.95
same,normalized growth,[63],0.95
same,normalized growth,[64],0.92
same,normalized growth,[65],0.972
same,normalized growth,[66],0.886
same,normalized growth,[67],0.972
same,normalized growth,[68],0.977
same,normalized growth,[69],0.951
same,normalized growth,[70],0.972
same,normalized growth,[71],0.98
COc1cc(NC(=S)NC(=O)c2ccccc2)c(OC)cc1Cl,normalized growth,[1],0.985
same,normalized growth,[2],0.995
same,normalized growth,[3],0.99
same,normalized growth,[4],0.99
same,normalized growth,[5],0.997
same,normalized growth,[6],0.998
same,normalized growth,[7],0.988
same,normalized growth,[8],0.998
same,normalized growth,[9],0.981
same,normalized growth,[10],1
same,normalized growth,[11],0.962
same,normalized growth,[12],0.996
same,normalized growth,[13],0.994
same,normalized growth,[14],0.996
same,normalized growth,[15],0.973
same,normalized growth,[16],0.963
same,normalized growth,[17],0.986
same,normalized growth,[18],0.994
same,normalized growth,[19],0.98
same,normalized growth,[20],0.998
same,normalized growth,[21],0.974
same,normalized growth,[22],1
same,normalized growth,[23],0.963
same,normalized growth,[24],1.04
same,normalized growth,[25],0.989
same,normalized growth,[26],0.949
same,normalized growth,[27],0.979
same,normalized growth,[28],1
same,normalized growth,[29],0.9
same,normalized growth,[30],0.993
same,normalized growth,[31],0.961
same,normalized growth,[32],0.971
same,normalized growth,[33],0.989
same,normalized growth,[34],1
same,normalized growth,[35],0.951
same,normalized growth,[36],0.997
same,normalized growth,[37],0.981
same,normalized growth,[38],0.974
same,normalized growth,[39],0.939
same,normalized growth,[40],1
same,normalized growth,[41],1.05
same,normalized growth,[42],0.91
same,normalized growth,[43],0.968
same,normalized growth,[44],0.941
same,normalized growth,[45],0.957
same,normalized growth,[46],0.995
same,normalized growth,[47],0.977
same,normalized growth,[48],1
same,normalized growth,[49],0.991
same,normalized growth,[50],0.977
same,normalized growth,[51],1
same,normalized growth,[52],0.981
same,normalized growth,[53],1
same,normalized growth,[54],0.992
same,normalized growth,[55],0.968
same,normalized growth,[56],0.999
same,normalized growth,[57],0.968
same,normalized growth,[58],0.953
same,normalized growth,[59],0.983
same,normalized growth,[60],0.962
same,normalized growth,[61],0.996
same,normalized growth,[62],0.971
same,normalized growth,[63],0.966
same,normalized growth,[64],0.986
same,normalized growth,[65],0.995
same,normalized growth,[66],0.959
same,normalized growth,[67],0.998
same,normalized growth,[68],0.989
same,normalized growth,[69],0.986
same,normalized growth,[70],0.981
same,normalized growth,[71],1
